# Source: the supplement of paper PMC8728848
# This excerpt belongs to a sample that is enriched for the strongest signals.
# B1: rCnSL-proB (Clitocybe nebularis) (protein)
# chain: PTFSPIFALLAFLPFGTLASLLPQTQLVFRINPNLPGPNDVFVGYRGTNNVVGAIYERDGIKDTPMNNGADAELGPGSYITDDLFTAQIFASGSAGNNPGTTATVCKIYADGVQWRGAPKGYLPVLYFGNGQAAEQTRQTYLQGLDIPGTAIRFANLAKTPNQGPTAPRQMVVPSGGLQTLLKASCFPANHAALPQVLSYFNVRAALPPGWNIRTGPEFPNWTN
# Experiments:
# Assay in all cases: glycan array binding signal (z-score within array); higher = stronger binding
# Conditions in all cases: glycan notation: IUPAC condensed, linker removed
# [1] = target: Fuc(a1-2)Gal(b1-3)GlcNAc6S
# Outline: (§1)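 Glycan array data were curated from 3228 arrays in the Consortium for Functional Glycomics database and kept only where the protein sequence was available. Glycan names were converted to IUPAC-condensed notation, and columns mapping to the same glycan were averaged. The binding signal is a within-array Z-score, averaged across arrays of the same protein sequence at different concentrations or buffers and across linkers. Negative Z-scores can be read as non-binding.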
# [2] = target: Fuc(a1-2)Gal(b1-3)[Fuc(a1-4)]GlcNAc(b1-2)Man(a1-3)[Fuc(a1-2)Gal(b1-3)[Fuc(a1-4)]GlcNAc(b1-2)Man(a1-3)]Man(b1-4)GlcNAc(b1-4)GlcNAc
# Outline: as §1
# [3] = target: Fuc(a1-2)Gal(b1-4)[Fuc(a1-3)]GlcNAc(b1-3)GalNAc
# Outline: as §1
# [4] = target: Fuc(a1-2)[Gal(a1-3)]Gal(b1-3)GlcNAc(b1-2)Man(a1-3)[Fuc(a1-2)[Gal(a1-3)]Gal(b1-3)GlcNAc(b1-2)Man(a1-6)]Man(b1-4)GlcNAc(b1-4)[Fuc(a1-6)]GlcNAc
# Outline: as §1
# [5] = target: Fuc(a1-2)[Gal(a1-3)]Gal(b1-4)GlcNAc
# Outline: as §1
# [6] = target: Fuc(a1-2)[GalNAc(a1-3)]Gal(b1-3)GlcNAc(b1-2)Man(a1-3)[Fuc(a1-2)[GalNAc(a1-3)]Gal(b1-3)GlcNAc(b1-2)Man(a1-6)]Man(b1-4)GlcNAc(b1-4)[Fuc(a1-6)]GlcNAc
# Outline: as §1
# [7] = target: Fuc(a1-2)[GalNAc(a1-3)]Gal(b1-4)GlcNAc(b1-2)Man(a1-3)[Fuc(a1-2)[GalNAc(a1-3)]Gal(b1-4)GlcNAc(b1-2)Man(a1-6)]Man(b1-4)GlcNAc(b1-4)GlcNAc
# Outline: as §1
# [8] = target: Fuc(a1-2)[GalNAc(a1-3)]Gal(b1-4)[Fuc(a1-3)]GlcNAc
# Outline: as §1
# [9] = target: Fuc(a1-3)[Gal(b1-4)]GlcNAc(b1-2)Man
# Outline: as §1
# [10] = target: Fuc(a1-3)[Gal(b1-4)]GlcNAc(b1-6)[Gal(b1-3)GlcNAc(b1-3)]Gal(b1-4)Glc
# Outline: as §1
# [11] = target: Gal(a1-3)Gal(b1-3)GlcNAc(b1-2)Man(a1-3)[Gal(a1-3)Gal(b1-3)GlcNAc(b1-2)Man(a1-6)]Man(b1-4)GlcNAc(b1-4)GlcNAc
# Outline: as §1
# [12] = target: Gal(b1-3)GlcNAc(b1-2)Man(a1-3)[Gal(b1-3)GlcNAc(b1-2)Man(a1-6)]Man(b1-4)GlcNAc(b1-4)[Fuc(a1-6)]GlcNAc
# Outline: as §1
# [13] = target: Gal(b1-3)GlcNAc(b1-3)Gal(b1-4)GlcNAc(b1-2)Man(a1-3)[Gal(b1-3)GlcNAc(b1-3)Gal(b1-4)GlcNAc(b1-2)Man(a1-6)]Man(b1-4)GlcNAc(b1-4)GlcNAc
# Outline: as §1
# [14] = target: Gal(b1-3)GlcNAc(b1-6)[Gal(b1-3)]GalNAc
# Outline: as §1
# [15] = target: Gal(b1-3)[Neu5Ac(a2-6)]GalNAc
# Outline: as §1
# Gal(b1-4)Glc6S = target: Gal(b1-4)Glc6S
# Outline: as §1
# [16] = target: Gal(b1-4)GlcNAc(b1-2)[Gal(b1-4)GlcNAc(b1-4)]Man(a1-3)[Gal(b1-4)GlcNAc(b1-2)[Gal(b1-4)GlcNAc(b1-6)]Man(a1-6)]Man(b1-4)GlcNAc(b1-4)GlcNAc
# Outline: as §1
# [17] = target: Gal(b1-4)GlcNAc(b1-2)[Gal(b1-4)GlcNAc(b1-6)]Man(a1-6)[Gal(b1-4)GlcNAc(b1-2)Man(a1-3)]Man(b1-4)GlcNAc(b1-4)[Fuc(a1-6)]GlcNAc
# Outline: as §1
# [18] = target: Gal(b1-4)GlcNAc(b1-3)Gal(b1-4)GlcNAc(b1-2)Man(a1-3)[Gal(b1-4)GlcNAc(b1-3)Gal(b1-4)GlcNAc(b1-2)Man(a1-6)]Man(b1-4)GlcNAc(b1-4)GlcNAc
# Outline: as §1
# [19] = target: Gal(b1-4)GlcNAc(b1-3)Gal(b1-4)GlcNAc(b1-3)Gal(b1-4)GlcNAc(b1-2)Man(a1-3)[Gal(b1-4)GlcNAc(b1-3)Gal(b1-4)GlcNAc(b1-3)Gal(b1-4)GlcNAc(b1-2)Man(a1-6)]Man(b1-4)GlcNAc(b1-4)GlcNAc
# Outline: as §1
# [20] = target: Gal(b1-4)GlcNAc(b1-3)Gal(b1-4)GlcNAc(b1-3)Gal(b1-4)GlcNAc(b1-2)Man(a1-3)[Gal(b1-4)GlcNAc(b1-3)Gal(b1-4)GlcNAc(b1-3)Gal(b1-4)GlcNAc(b1-2)Man(a1-6)]Man(b1-4)GlcNAc(b1-4)[Fuc(a1-6)]GlcNAc
# Outline: as §1
# [21] = target: Gal(b1-4)GlcNAc(b1-3)Gal(b1-4)GlcNAc(b1-3)Gal(b1-4)GlcNAc(b1-3)Gal(b1-4)GlcNAc(b1-2)Man(a1-3)[Gal(b1-4)GlcNAc(b1-3)Gal(b1-4)GlcNAc(b1-3)Gal(b1-4)GlcNAc(b1-3)Gal(b1-4)GlcNAc(b1-2)Man(a1-6)]Man(b1-4)GlcNAc(b1-4)[Fuc(a1-6)]GlcNAc
# Outline: as §1
# [22] = target: Gal(b1-4)GlcNAc(b1-3)Gal(b1-4)GlcNAc(b1-3)Gal(b1-4)GlcNAc(b1-3)Gal(b1-4)GlcNAc(b1-3)Gal(b1-4)GlcNAc(b1-2)Man(a1-3)[Gal(b1-4)GlcNAc(b1-3)Gal(b1-4)GlcNAc(b1-3)Gal(b1-4)GlcNAc(b1-3)Gal(b1-4)GlcNAc(b1-3)Gal(b1-4)GlcNAc(b1-2)Man(a1-6)]Man(b1-4)GlcNAc(b1-4)[Fuc(a1-6)]GlcNAc
# Outline: as §1
# [23] = target: Gal(b1-4)GlcNAc(b1-3)Gal(b1-4)GlcNAc(b1-3)[Gal(b1-4)GlcNAc(b1-3)Gal(b1-4)GlcNAc(b1-6)]GalNAc
# Outline: as §1
# [24] = target: Gal(b1-4)GlcNAc(b1-3)[Gal(b1-4)GlcNAc(b1-6)]Gal(b1-4)GlcNAc
# Outline: as §1
# [25] = target: Gal3S(b1-4)[Fuc(a1-3)]Glc6S
# Outline: as §1
# [26] = target: GalNAc(b1-4)GlcNAc(b1-2)Man(a1-3)[GalNAc(b1-4)GlcNAc(b1-2)Man(a1-6)]Man(b1-4)GlcNAc(b1-4)GlcNAc
# Outline: as §1
# [27] = target: GlcNAc(a1-4)Gal(b1-4)GlcNAc
# Outline: as §1
# [28] = target: GlcNAc(b1-2)[GlcNAc(b1-4)]Man(a1-3)[GlcNAc(b1-2)Man(a1-6)]Man(b1-4)GlcNAc(b1-4)GlcNAc
# Outline: as §1
# [29] = target: GlcNAc(b1-3)Gal(b1-4)GlcNAc(b1-3)Gal(b1-4)GlcNAc(b1-3)Gal(b1-4)GlcNAc(b1-3)Gal(b1-4)GlcNAc(b1-2)[GlcNAc(b1-3)Gal(b1-4)GlcNAc(b1-3)Gal(b1-4)GlcNAc(b1-3)Gal(b1-4)GlcNAc(b1-3)Gal(b1-4)GlcNAc(b1-6)]Man(a1-6)[GlcNAc(b1-3)Gal(b1-4)GlcNAc(b1-3)Gal(b1-4)GlcNAc(b1-3)Gal(b1-4)GlcNAc(b1-3)Gal(b1-4)GlcNAc(b1-2)Man(a1-3)]Man(b1-4)GlcNAc(b1-4)[Fuc(a1-6)]GlcNAc
# Outline: as §1
# GlcNAc(b1-3)GalNAc = target: GlcNAc(b1-3)GalNAc
# Outline: as §1
# [30] = target: GlcNAc(b1-3)[GlcNAc(b1-4)][GlcNAc(b1-6)]GlcNAc
# Outline: as §1
# [31] = target: GlcNAc(b1-3)[GlcNAc(b1-6)]GalNAc
# Outline: as §1
# Kdn(a2-3)Gal(b1-4)Glc = target: Kdn(a2-3)Gal(b1-4)Glc
# Outline: as §1
# MurNAc(b1-4)GlcNAc = target: MurNAc(b1-4)GlcNAc
# Outline: as §1
# [32] = target: Neu5Ac(a2-3)Gal(b1-3)GalNAc
# Outline: as §1
# [33] = target: Neu5Ac(a2-3)Gal(b1-3)GalNAc(b1-4)[Neu5Ac(a2-3)]Gal(b1-4)Glc
# Outline: as §1
# [34] = target: Neu5Ac(a2-3)Gal(b1-3)GlcNAc(b1-2)Man(a1-3)[Neu5Ac(a2-3)Gal(b1-3)GlcNAc(b1-2)Man(a1-6)]Man(b1-4)GlcNAc(b1-4)GlcNAc
# Outline: as §1
# [35] = target: Neu5Ac(a2-3)Gal(b1-3)GlcNAc(b1-2)[Neu5Ac(a2-3)Gal(b1-3)GlcNAc(b1-4)]Man(a1-6)[Neu5Ac(a2-3)Gal(b1-3)GlcNAc(b1-2)Man(a1-3)]Man(b1-4)GlcNAc(b1-4)GlcNAc
# Outline: as §1
# [36] = target: Neu5Ac(a2-3)Gal(b1-3)GlcNAc6S
# Outline: as §1
# [37] = target: Neu5Ac(a2-3)Gal(b1-3)[Fuc(a1-4)]GlcNAc
# Outline: as §1
# [38] = target: Neu5Ac(a2-3)Gal(b1-3)[Fuc(a1-4)]GlcNAc(b1-3)Gal(b1-4)[Fuc(a1-3)]GlcNAc
# Outline: as §1
# [39] = target: Neu5Ac(a2-3)Gal(b1-4)GlcNAc(b1-3)Gal(b1-4)GlcNAc(b1-3)Gal(b1-4)GlcNAc(b1-2)Man(a1-3)[Neu5Ac(a2-3)Gal(b1-4)GlcNAc(b1-3)Gal(b1-4)GlcNAc(b1-3)Gal(b1-4)GlcNAc(b1-2)Man(a1-6)]GalNAc
# Outline: as §1
# [40] = target: Neu5Ac(a2-3)Gal(b1-4)GlcNAc(b1-6)[Neu5Ac(a2-3)Gal(b1-3)]GalNAc
# Outline: as §1
# [41] = target: Neu5Ac(a2-6)Gal(b1-4)GlcNAc(b1-2)Man
# Outline: as §1
# [42] = target: Neu5Ac(a2-6)Gal(b1-4)GlcNAc(b1-2)Man(a1-3)[Neu5Ac(a2-6)Gal(b1-4)GlcNAc(b1-2)Man(a1-6)]Man(b1-4)GlcNAc(b1-4)[Fuc(a1-6)]GlcNAc
# Outline: as §1
# [43] = target: Neu5Ac(a2-6)GlcNAc(b1-4)GlcNAc
# Outline: as §1
# [44] = target: Neu5Ac(a2-8)Neu5Ac(a2-8)Neu5Ac
# Outline: as §1
# [45] = target: Neu5Ac9Ac(a2-3)Gal(b1-3)GlcNAc
# Outline: as §1
binder,measurement,setting,value
B1,glycan array binding signal (z-score),[1],-0.282
same,glycan array binding signal (z-score),[2],3.69
same,glycan array binding signal (z-score),[3],0.251
same,glycan array binding signal (z-score),[4],0.259
same,glycan array binding signal (z-score),[5],-0.77
same,glycan array binding signal (z-score),[6],3.9
same,glycan array binding signal (z-score),[7],-0.08
same,glycan array binding signal (z-score),[8],-0.654
same,glycan array binding signal (z-score),[9],-0.565
same,glycan array binding signal (z-score),[10],-0.826
same,glycan array binding signal (z-score),[11],-0.093
same,glycan array binding signal (z-score),[12],-0.42
same,glycan array binding signal (z-score),[13],3.58
same,glycan array binding signal (z-score),[14],-0.511
same,glycan array binding signal (z-score),[15],0.089
same,glycan array binding signal (z-score),Gal(b1-4)Glc6S,-0.06
same,glycan array binding signal (z-score),[16],3.51
same,glycan array binding signal (z-score),[17],4.49
same,glycan array binding signal (z-score),[18],6.35
same,glycan array binding signal (z-score),[19],4.18
same,glycan array binding signal (z-score),[20],1.76
same,glycan array binding signal (z-score),[21],2.28
same,glycan array binding signal (z-score),[22],0.375
same,glycan array binding signal (z-score),[23],4.08
same,glycan array binding signal (z-score),[24],-0.283
same,glycan array binding signal (z-score),[25],0.549
same,glycan array binding signal (z-score),[26],3.38
same,glycan array binding signal (z-score),[27],-0.308
same,glycan array binding signal (z-score),[28],-0.133
same,glycan array binding signal (z-score),[29],0.742
same,glycan array binding signal (z-score),GlcNAc(b1-3)GalNAc,-0.757
same,glycan array binding signal (z-score),[30],-0.62
same,glycan array binding signal (z-score),[31],-0.668
same,glycan array binding signal (z-score),Kdn(a2-3)Gal(b1-4)Glc,-1.27
same,glycan array binding signal (z-score),MurNAc(b1-4)GlcNAc,-0.477
same,glycan array binding signal (z-score),[32],-0.437
same,glycan array binding signal (z-score),[33],-0.343
same,glycan array binding signal (z-score),[34],3.69
same,glycan array binding signal (z-score),[35],0.146
same,glycan array binding signal (z-score),[36],0.395
same,glycan array binding signal (z-score),[37],-0.555
same,glycan array binding signal (z-score),[38],0.025
same,glycan array binding signal (z-score),[39],4.43
same,glycan array binding signal (z-score),[40],-0.239
same,glycan array binding signal (z-score),[41],0.328
same,glycan array binding signal (z-score),[42],0.037
same,glycan array binding signal (z-score),[43],-0.255
same,glycan array binding signal (z-score),[44],-0.203
same,glycan array binding signal (z-score),[45],-0.873
